Measured values published in the supplement of paper PMC9942566.
± gives the standard deviation of the averaged measurements.

Tested on: Serratia marcescens K904 PosmB-luxCDABE reporter (pMQ747)
Test: PosmB-lux reporter fold induction (RLU/OD600 relative to no-compound control), highest over Biolog concentrations; higher = stronger Rcs reporter activation
Details: wild type K904; 4 h
Experimental: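 Serratia marcescens K904 (wild type) or its isogenic ΔrcsB mutant, carrying the Rcs-dependent PosmB-luxCDABE reporter plasmid pMQ747, was grown in LB at OD600 0.1 in Biolog Phenotype MicroArray plates PM11-20 for 4 h at 30-32°C. Each compound is present at 3-4 proprietary concentrations (not stated); per the Fig. S1 legend the value given is the highest fold over those wells. Three independent trials.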

| Structure (SMILES) | PosmB-lux reporter fold induction |
| --- | --- |
| CO[C@@H]1[C@@H](O[C@@H]2O[C@H](C)[C@@H](O[C@H]3C[C@@](C)(O)[C@@H](OC(=O)CC(C)C)[C@H](C)O3)[C@H](N(C)C)[C@H]2O)[C@@H](CC=O)C[C@@H](C)[C@@H](O)/C=C/C=C/C[C@@H](C)OC(=O)C[C@H]1OC(C)=O [josamycin] (Biolog plate: PM19, well positions: A2-4) | 1.27 ± 0.74 |
| NC(=O)c1cc[n+](CC2=C(C(=O)[O-])N3C(=O)[C@@H](NC(=O)[C@@H](c4ccccc4)S(=O)(=O)O)[C@H]3SC2)cc1 [cefsulodin] (Biolog plate: PM17, well positions: H1-4) | 18.5 ± 17 |
| [Na+].[O]=[V](=[O])[O-] [Sodium metavanadate] (Biolog plate: PM14, well positions: F9-12) | 3.94 ± 1.2 |
| Nc1c2ccccc2nc2ccccc12 [9-Aminoacridine] (Biolog plate: PM14, well positions: B1-4) | 1.7 ± 0.1 |
| Cc1onc(-c2ccccc2)c1C(=O)N[C@@H]1C(=O)N2[C@@H]1SC(C)(C)[C@@H]2C(=O)O [Oxacillin] (Biolog plate: PM12, well positions: B1-4) | 2.16 ± 0.46 |
| c1ccc(-c2nn(-c3ccccc3)[n+](-c3cccc4ccccc34)n2)cc1 [tetrazolium violet] (Biolog plate: PM20, well positions: B9-12) | 0.453 ± 0.17 |
| [Cl][Cu][Cl] [Cupric chloride] (Biolog plate: PM13, well positions: H1-4) | 1.13 ± 0.12 |
| Cc1cc(N)c2ccccc2[n+]1CCCCCCCCCC[n+]1c(C)cc(N)c2ccccc21 [Dequalinium chloride] (Biolog plate: PM13, well positions: A5-8) | 1.23 ± 0.086 |
| NC(CO)C(=O)NO (racemic) [D,L-Serine hydroxamate] (Biolog plate: PM12, well positions: C9-12) | 3.63 ± 0.5 |
| N.N.N.N.N.N.[Cl-].[Cl-].[Cl-].[Co+3] [hexammine cobalt (III) chloride] (Biolog plate: PM19, well positions: H1-4) | 1.64 ± 0.12 |
| CN(C)C(=O)/N=N/C(=O)N(C)C [diamide] (Biolog plate: PM16, well positions: D5-8) | 1.26 ± 0.35 |
| Nc1ccn(C2OC(CO)C(O)C2O)c(=O)n1 [Cytosine-1-beta-D-arabino-furanoside] (Biolog plate: PM13, well positions: E1-4) | 1.5 ± 0.15 |
| CN1CCN(CCCN2c3ccccc3Sc3ccc(C(F)(F)F)cc32)CC1 [Trifluoperazine] (Biolog plate: PM13, well positions: G9-12) | 1.34 ± 0.17 |
| CO[C@H]1/C=C/O[C@@]2(C)Oc3c(C)c(O)c4c(O)c(c(/C=N/N5CCN(C)CC5)c(O)c4c3C2=O)NC(=O)/C(C)=C\C=C\[C@H](C)[C@H](O)[C@@H](C)[C@@H](O)[C@@H](C)[C@H](OC(C)=O)[C@@H]1C [Rifampicin] (Biolog plate: PM12, well positions: H5-8) | 4.01 ± 0.98 |
| C/C=C/C=C/C(=O)O [sorbic acid] (Biolog plate: PM16, well positions: H9-12) | 2.12 ± 0.59 |
| CC(CN1c2ccccc2Sc2ccccc21)N(C)C (configuration not stated) [Promethazine] (Biolog plate: PM14, well positions: H5-8) | 4.68 ± 1.8 |
| [Cl-].[Li+] [lithium chloride] (Biolog plate: PM17, well positions: F1-4) | 1.51 ± 0.57 |
